We go through 35 compounds from PubChem BioAssay.

SMILES strings stand for the structures. Unmarked numbers belong to inactive results. Activity calls are given as the source filed them.

A short description of this assay: optical density shifts of acrAB sulA E. coli – strain DRC41, OD650, 48 h, E. coli filamentation inducer project, primary screen (AID 1152).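 Note: E. coli MC1000 strain DRC41 lacking acrAB efflux pump and sulA.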 Conditions: higher = more signal, called active from +8 up or from −8 down.
For `C=C(C)c1cc2c(c(CCCCCC)n1)[Si](C(C)C)(C(C)C)OC2`, the z-score was -0.959.

On to `COc1ccc(NC(=O)O[C@H]2[C@H](OC(=O)Nc3ccccc3)[C@H](OC(=O)Nc3ccccc3)[C@@H](OC)O[C@@H]2CO)cc1`, for which the z-score is -1.37.

Regarding `CCCCC(O)C1C=CC2C(=O)N(c3ccccc3)C(=O)C2N1Nc1ccc(C(C)C)cc1` (stereo not given), the z-score was -0.759.

Regarding `[N-]=[N+]=NCc1ccccc1C[C@@]1(C(=O)N2CCOCC2)N=C(c2ccc(OCCCO)cc2)O[C@@H]1c1ccccc1`, the z-score is 0.083.

As to `CC(c1ccccc1)C(O)C1C=CC2C(=O)N(c3ccccc3)C(=O)C2N1Nc1ccc([N+](=O)[O-])cc1` (stereo not given), the z-score is 0.179.

Regarding `COc1ccc(CN(C2=CC[C@@]3(C(N)=O)C(=O)C(Cl)=C(Cl)C(=O)[C@@]3(C#N)C2)S(=O)(=O)c2ccc(Br)cc2)cc1`, the z-score was 1.3.

With `COC(=O)CCCCCCC(=O)Nc1ccc(NC(=O)CCCC[P+](c2ccccc2)(c2ccccc2)c2ccccc2)cc1`, the z-score was -12.4 (active).

On to `CC(C)N1C(=O)C[C@@](C(=O)NCCCN(C)C)(c2ccc([N+](=O)[O-])cc2)[C@H]1c1ccc(CO)cc1`, for which the z-score was -0.898.

Turning to `CCOC(=O)C1=CC[C@@H](c2ccc(OCc3ccccc3)c(OC)c2)N(S(=O)(=O)c2ccc(C)cc2)[C@H]1c1ccc(SC)cc1`, the z-score was -1.21.

Consider `COC(=O)c1c2oc(c1C(=O)OC)C(=O)N(C)Cc1cn(nn1)C[C@H](Cc1ccccc1)NC(=O)N[C@H](CO)CC2`, for which the z-score was -0.878.

For `O=C1OCC=C[C@H]2OC34C=CCN(Cn5nnc6ccccc65)C(=O)[C@H]3N(CCCO)C(=O)[C@@H]4[C@@H]12` (stereo not given in full), the z-score was 1.54.

Consider `C[C@@H]1ON(c2ccc(C(=O)OC(C)(C)C)cc2)[C@H](c2ccc(O)cc2)[C@H]1C(=O)N1C(=O)OC[C@H]1Cc1ccccc1`, for which the z-score was -0.476.

As for `COCCOC(=O)N1C(=O)[C@@]2(c3cc(C#CC4=CCCCC4)ccc31)[C@H](C(N)=O)[C@H]1C(=O)O[C@H](c3ccccc3)[C@H](c3ccccc3)N1[C@@H]2c1ccccc1OCCO`, the z-score was -0.172.

Turning to `COC(=O)[C@@]1(Cc2ccc(OC)cc2)[C@@H]2C(=CC(=O)[C@H]2CC(=O)C(=O)N(C)C)CN1C(=O)c1ccccc1`, the z-score was -2.06.

`C=CC1c2cc(O)c(OC)cc2CCN1Cc1cc2c(cc1Br)OCO2` (stereo not given): the z-score is -1.93.

Turning to `C=CCC(OC(C)=O)[C@@H]1[C@@H](N(Cc2cc3ccccc3o2)C(=O)c2ccc(C)cc2)c2cc(OCCCO)ccc2N1C(=O)Cc1ccc(OC)cc1` (stereo not given in full), the z-score was 1.72.

`COc1cc(OC)c(C(O)C2C=CC3C(=O)N(c4ccccc4)C(=O)C3N2Nc2ccccc2)cc1Br` (stereo not given): the z-score is -0.789.

`Cc1ccc(S[C@]2(C(=O)NCC(F)(F)F)CC(=O)N(Cc3ccccc3)[C@@H]2c2ccc(CO)cc2I)cc1`: the z-score is -0.764.

Take `COC(=O)c1ccc([C@H](NC(=O)c2ccco2)[C@]2(C)C[C@H]2C2CCCCC2)cc1`: the z-score is -2.39.

Consider `NC(N)=NCCCn1cc(CNC(=O)[C@@H](N)Cc2ccccc2)nn1`, for which the z-score is -0.929.

As for `COC(=O)c1nc2oc1CC[C@@H](CO)NC(=O)N(C)Cc1cnnn1C[C@H](Cc1ccccc1)NC2=O`, the z-score is 2.17.

Consider `COCCOC(=O)N1C(=O)[C@@]2(c3cc(C#CC4=CCCCC4)ccc31)[C@H](c1ccc(OCCO)cc1)N1[C@H](c3ccccc3)[C@H](c3ccccc3)OC(=O)[C@H]1[C@@H]2C(=O)N1CCN(c2ncccn2)CC1`, for which the z-score was 0.887.

Consider `CC(C)(C)OC(=O)CC[C@]1(C(=O)NCC(O)CO)N=C(c2ccc(OCCCO)cc2)O[C@H]1c1ccccc1` (stereo not given in full), for which the z-score was 1.79.

Turning to `O=C1O[C@H](c2ccccc2)[C@H](c2ccccc2)N2[C@H]1[C@@H](C(=O)Nc1nc3ccccc3s1)[C@]1(C(=O)Nc3ccccc31)[C@H]2c1ccc(OCCO)cc1`, the z-score is -0.222.

Regarding `C=CC[C@]1(C(=O)NCCN2CCOCC2)N=C(c2ccc(OCCCO)cc2)O[C@H]1c1ccccc1CN=[N+]=[N-]`, the z-score was 1.33.

As for `COCCCNC(=O)[C@@]1(Cc2ccccc2CN=[N+]=[N-])N=C(c2ccc(OCCCO)cc2)O[C@H]1c1ccccc1`, the z-score is -0.314.

With `CN(C)C(=O)[C@@]1(CCS(=O)(=O)c2ccccc2)N=C(c2ccc(OCCCO)cc2)O[C@H]1c1ccccc1`, the z-score was -0.1.

`CCOC(=O)C1CCCCN1` (stereo not given): the z-score is -0.641.

For the compound `C=C(/C(=C/C[C@H](OC(=O)c1ccncc1)c1ccc(CO)o1)c1cc(C(=O)OC)ccc1OC)C(C)C`, the z-score is -0.23.

Regarding `COC(=O)[C@@]1(Cc2ccccc2)[C@H]2c3cc(C(=O)N(C)C)n(CCN4CNCC4=O)c3C[C@H]2CN1C(=O)c1ccccc1`, the z-score was -0.65.

For `O=C1O[C@H](c2ccccc2)[C@H](c2ccccc2)N2[C@H]1[C@@H](C(=O)Nc1nc3ccccc3s1)[C@]1(C(=O)Nc3ccc(C#CC4(O)CCCCCC4)cc31)[C@H]2c1ccccc1OCCO`, the z-score is -0.569.

For the compound `CCOC(=O)C[C@H]1[C@H](OC(=O)c2ccccc2-c2ccccc2)[C@@H](NC(=O)C2CCCCC2)c2cc(OCCCO)ccc2N1C(=O)Cc1ccc(OC)cc1`, the z-score is -1.13.

On to `CN(C)CCCNC(=O)[C@@]1(C)c2ccccc2C(=O)N(Cc2ccccc2)[C@H]1c1ccc(CO)cc1`, for which the z-score was -0.074.

As to `NC(=O)N1C(=O)C2C(C1=O)C1C=C(CCCO)C2C(c2cccs2)N1Cc1cccc(OC(F)(F)F)c1` (stereo not given), the z-score is -0.19.

On to `COc1ccc(NC(=O)O[C@H]2[C@H](OC(=O)Nc3ccccc3)[C@@H](OC(=O)Nc3ccccc3)[C@@H](OC)O[C@@H]2CO)cc1`, for which the z-score was -0.302.
